# Results published in PubChem BioAssay (NCI).
# About 83,000 compounds went through this panel and 20% of them were active in at least one assay; those are over-represented in the sample as a whole.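 Percent growth is the endpoint: 0 to 100 indicates growth inhibition (40 means 60% inhibition), 0 means no net growth, and negative values indicate cell death.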 Calls of active or inactive are those of the source. The calls were made as follows: active = growth percent below 10; inactive = the rest.
# Tested on: KM12 colon
# Test: NCI-60 one-dose screen, 48 h (100 = growth as untreated, 0 = no growth, -100 = all killed)
# Conditions: 10 µM unless noted
row,SMILES,growth
1,Cc1ccc2c(c1)c(Sc1ccc(C(=O)NO)cc1)c1n2CN(C)CC1,27.7% (inactive)
2,O=C1NC(=S)S/C1=C\c1cccc([N+](=O)[O-])c1,103% (inactive)
3,CCCN(CCC)c1ccc(/C=C/c2ccc3cc(OCC)ccc3n2)cc1,128% (inactive)
4,Clc1ccc(C2=NN(c3ccccc3)[C@H](c3cn(-c4ccccc4)nc3-c3ccccc3)C2)cc1,104% (inactive)
5,COc1cc(C(=O)/C=C/c2c(-c3cccs3)nc3sccn23)cc(OC)c1OC,-27.2% (active)
6,CCOC(=O)C1=C(C)N2C(=NC3=C(CCCC/C3=C\c3cc(OC)c(OC)c(OC)c3)C2c2cc(OC)c(OC)c(OC)c2)S1 (configuration not stated),67.5% (inactive)
7,CN1CCN(c2nc(-c3ccncc3)nc3sc4c(c23)CCCCCC4)CC1,90.9% (inactive)
8,COc1ccc(-n2ncc3c4nc(OC)c(S(=O)(=O)c5ccccc5)cc4ccc32)cc1,90.2% (inactive)
9,COc1ccc(C2CC(c3cc(OC)c(OC)c(OC)c3)=NN2c2ccc(S(N)(=O)=O)cc2)cc1 (configuration not stated),63.5% (inactive)
10,Cc1nn(CC(=O)O)c2c1C(=O)CC(C)(C)C2,109% (inactive)
11,O=C1C(Br)=C(c2ccccc2)C(=O)C(Br)=C1c1ccccc1,102% (inactive)
12,Cc1ccc(C)c2c1sc1nc3nc4sc5ccccc5n4c(=N)c3c(=O)n12,101% (inactive)
13,Nc1cc(Br)c(-c2nnc(CCC(=O)c3nc4ccccc4[nH]3)o2)c(Br)c1,69% (inactive)
14,COc1ccc(Nc2nc(NCCNc3ccnc4cc(Cl)ccc34)nc(N3CCOCC3)n2)cc1,51.5% (inactive)
15,Cc1nc2cc(Nc3nc(N4CCOCC4)nc(N4CCN(C)CC4)n3)ccc2n1Cc1ccccc1,115% (inactive)
16,COc1ccc(-c2nc3sc(C)cn3c2/C=C/C(=O)c2cc(OC)c(OC)c(OC)c2)cc1,29.3% (inactive)

row,SMILES,growth
1,O=[N+]([O-])c1ccc(O)c2ncccc12,35.5% (inactive)
2,CC1(C)N=C(N)N=C(N)N1c1cccc(/C=C/C=C/c2cccc([N+](=O)[O-])c2)c1,35.5% (inactive)
3,O=c1nc(NO)[nH]c(=O)n1Cc1ccccc1,105% (inactive)
4,C=CC(=O)N1CC2(CC(n3nc(-c4ccc(Oc5ccccc5)cc4)c4c(N)ncnc43)C2)C1,48.9% (inactive)
5,COc1ccc(OC)c(C2C(C#N)=C(N)Oc3cc(O)ccc32)c1 (configuration not stated),94% (inactive)
6,CC(C)(C)[Si](C)(C)OC1[C@@H](O[Si](C)(C)C(C)(C)C)[C@@H](CNC(=O)NC(=O)C(F)(F)F)O[C@H]1n1cnc2c(NC(=O)Nc3ccccc3)ncnc21 (some centres not stated),24% (inactive)
7,Nc1nc(N)c(N=Nc2c(Br)cc(S(N)(=O)=O)cc2Br)c(N)n1,61.3% (inactive)
8,O=C(NCc1cccnc1)c1ccc([N+](=O)[O-])o1,0.0106% (active)
9,Cn1c(=O)c2c(-c3ccccc3F)n(-c3ccc4c(c3)OCO4)cc2n(C)c1=O,102% (inactive)
10,Nc1nc2c(s1)CCc1c-2c(Br)n(Cc2ccccc2)c1Br,108% (inactive)
11,CN1CCc2c(c3ccccc3c3ccccc23)C1,39.1% (inactive)
12,COc1cccc(C2C3=C(COC3=O)N(CCO)c3cc4c(cc32)CCC4)c1 (configuration not stated),-42.8% (active)
13,O=C(Nc1ccc(F)cc1)c1ccc(C(=O)Nc2ccc(F)cc2)cc1,108% (inactive)
14,Cc1cc(O)cc2c1[C@H]1CC[C@]3(C)[C@@H](O)CC[C@H]3[C@@H]1C=C2,102% (inactive)
15,Clc1ccc(Nc2nc(Nc3ccccc3)nc(Nc3ccc(-c4cc(-c5ccc(Cl)cc5)on4)cc3)n2)cc1,56.9% (inactive)
16,Cc1nc(-c2ccccc2)cc2c(O)c(C(=O)N/N=C/Cc3ccccc3)[nH]c(=O)c12,115% (inactive)
